# Laboratory results: PubChem BioAssay (NCATS)
# Where “and” joins values, the source holds several entries; their conditions need not be identical. Equal entries are not always repeated. Inconclusive results are not listed. Unmarked numbers belong to inactive results. Calls of active or inactive are those of the source. Calls follow the shape of the dose curve; as a rule, active = well fitted activation curve with a large enough effect; inconclusive = small, poorly fitted or top-dose-only effect; inactive = no such curve, though single readings can be large or run the other way.
# Molecular target: Cellular tumor antigen p53 (Homo sapiens) (UniProt P04637)
# Sequence (P04637 whole entry, looked up): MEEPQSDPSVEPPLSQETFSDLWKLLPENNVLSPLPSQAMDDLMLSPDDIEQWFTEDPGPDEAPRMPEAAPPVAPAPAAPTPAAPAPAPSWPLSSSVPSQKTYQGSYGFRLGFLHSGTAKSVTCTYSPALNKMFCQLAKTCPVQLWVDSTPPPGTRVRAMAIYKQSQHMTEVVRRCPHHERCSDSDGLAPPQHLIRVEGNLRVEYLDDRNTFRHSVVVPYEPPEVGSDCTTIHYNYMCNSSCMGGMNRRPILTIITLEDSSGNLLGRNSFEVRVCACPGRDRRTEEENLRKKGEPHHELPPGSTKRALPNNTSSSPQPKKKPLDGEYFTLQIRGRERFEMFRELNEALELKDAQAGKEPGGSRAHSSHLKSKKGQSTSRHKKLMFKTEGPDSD
# Assay: Primary qHTS for small molecule compounds that upregulate eGFP-tagged delta133p53alpha (in N-terminal) cells. (AID 2060322); also: nearly all actives have a fitted effect of over 75% in size;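 as to activation: series mostly up to about 56 µM; 0% = DMSO vehicle and 100% = reference activator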
# Conditions: NCI-H358 eGFP-delta133p53alpha fluorescence, 24 h; activation: stronger effect = higher value
# Method in brief: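 NCI-H358 cells pre-induced 24 h with 10 ng/ml doxycycline to express N-terminal eGFP-delta133p53alpha, then dosed 24 h at 37C without doxycycline; fixed, Hoechst-stained, GFP intensity by laser scanning cytometry, normalized to DMSO (0%) and 57.5 uM 5-azacytidine (100%).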
# Potency is read from the fitted curve at half-maximal effect.
SMILES,activation,Potency
COc1cccc(-n2nc(C(=O)O)cc2-c2ccc(C3CCCCC3)c(Cl)c2)c1,1.43%,
COc1ccc(C#Cc2ccc(C(=O)N3CCC[C@@H](CO)C3)cc2)cc1,-13.8%,
CC1=C(C(=O)Nc2cc(Cl)ccc2Cl)C(c2ccco2)C2=C(CCCC2=O)N1 (centres undefined),17.7%,
O=C1CC2(CCCC2)[C@H](O)C(=O)N1CCCCN1CCN(c2ncccn2)CC1,4.77%,
CC(C)(F)C[C@@H](N[C@@H](c1ccc(-c2ccc(S(C)(=O)=O)cc2)cc1)C(F)(F)F)C(=O)NC1(C#N)CC1,-8.11%,
CC(=O)NC1=NN(C(C)=O)C(C)(c2ccccc2)S1 (centres undefined),,12 µM (active)
O=[N+]([O-])c1cn2c(n1)OC[C@@H](OCc1ccc(-c3ccc(OC(F)(F)F)cc3)nc1)C2,-3.34%,
COc1c(C)cnc(Cn2cc(C#CCC(C)(C)O)c3c(Cl)nc(N)nc32)c1C,-10%,
COc1ccccc1N1CCN(CC[C@@](C)(C(=O)C2CCCCC2)c2ccccc2)CC1,8.11%,
CC(C)(C)c1ccc(CNC(=S)NCc2ccc(NS(C)(=O)=O)c(F)c2)cc1,-6.68%,
O=C(Nc1cc(-c2ccccc2)nn1-c1ccccc1F)c1ccc([N+](=O)[O-])cc1,-5.73%,
N#CC(c1ccnc(OCc2ccc(CN3CCOCC3)cc2)n1)c1nc2ccccc2s1 (centres undefined),0.477%,
O=C(NCc1cccc(O)c1)c1cc2cc(F)ccc2[nH]1,0%,
CC(C)(C)c1cc(Br)cc([C@H](CC(=O)O)NC(=O)CNC(=O)c2cc(O)cc(NC3=NCC(O)CN3)c2)c1 (some centres undefined),-5.25%,
COc1cc(Br)c(S(=O)(=O)Nc2ccc(Cl)c(O[C@@H]3CCN(C)C3)c2)cc1OC,21.5%,
Cc1onc(-c2ccccc2)c1C(=O)N1CCN(c2ccc([N+](=O)[O-])cc2Cl)CC1,-0.477%,
O=C(Nc1ccccc1Br)NC1CCN(c2ccc(C(F)(F)F)cn2)C1 (centres undefined),0.477%,
Cc1ccccc1CN1CCn2c1nc1c(c2=O)CN(Cc2ccccc2)CC1,0.477%,
CC(C)c1ccccc1OC(=O)NCCc1ccc2ccccc2c1,2.39%,
COC(=O)c1ccc2c(c1)nc(NC(=O)c1ccccc1)n2CCCc1ccccc1,-10%,

SMILES,activation,Potency
CCOC(CN1CCN(CC(C)C(=O)c2ccccc2)CC1)c1ccccc1 (centres undefined),-4.18% and 4.3%,
O=C1NC(=O)C(c2cn3c4c(cccc24)CCC3)C1c1c[nH]c2ccccc12 (centres undefined),18.6%,
CCCCc1c(-c2ccc(OC)cc2)[nH]c2nccnc12,5.25%,
CCOc1ccc(NC(=S)N2CCC(C(O)(c3ccccc3)c3ccccc3)CC2)cc1,-0.955%,
CC1(C)Oc2ncnc(N)c2N=C1c1ccc(C23CCC(CC(=O)O)(CC2)CC3)cc1,-11.9%,
CC1(C)[C@H]2C[C@H](C/C=C\CCCC(=O)O)[C@@H](NC(=O)c3csc4ccc(O)cc34)[C@@H]1C2,-4.77%,
O=c1cc(OCc2ccc(F)cc2)ccn1-c1ccc(OCCN2CCCC2)cc1,-0.955%,
COc1cccc(CN(C(=O)CC(C)(C)C)C2CC(C(=O)N3CCNCC3)N(Cc3ccc4c(c3)OCO4)C2)c1 (centres undefined),-10%,
O=C(Nc1ccccc1)N1CCN(c2nc(-c3ccccc3)ns2)CC1,-13.8%,
CS(=O)(=O)NCC1CCC(Nc2nc3c(s2)CCSc2ccccc2-3)CC1 (centres undefined),-6.21%,
CCNC(=O)[C@H]1O[C@H](n2cnc3c(NCC(c4ccccc4)c4ccccc4)nc(C(=O)NCCNC(=O)NC4CCN(c5ccccn5)CC4)nc32)[C@H](O)[C@@H]1O,-9.55%,
Cc1cc(-c2nc(-c3ccc(OC(F)(F)F)cc3)no2)nn1Cc1ccnc(N2CCN(C3CC3)CC2)c1,-0.955%,
CN(C)c1nc(NC2CCC(NCCc3ccc(Br)cc3OC(F)(F)F)CC2)nc2ccccc12 (centres undefined),,13.5 µM (active)
Cc1nc(C#Cc2ccnc(Cl)c2)c(C)n1-c1ccc(F)cc1,-12.9%,
COc1ccc(CCc2nc3cc(-c4c(C)noc4C)ccc3n2C[C@H](C)N2CCOCC2)cc1Cl,20.1%,
Cc1ccccc1NC(=O)Nc1ccc(CN2C(=O)N([C@@H](CC(C)C)C(=O)N[C@@H](CC(=O)O)c3ccccc3)C(=O)C2(C)C)cc1,-2.86%,
CC(C)(C)c1ccc(S(=O)(=O)NCc2ccc(C(=O)Nc3cccnc3)cc2)cc1,1.91%,
CCOC(=O)c1sc(NC(=O)[C@H](C(C)C)n2c(=O)[nH]c3ccccc3c2=O)nc1C,14.3%,
Cn1ncnc1COc1nn2c(-c3cc(F)ccc3F)nnc2cc1C(C)(C)C,-11.9%,
